Read-out in test [1]: Intercellular Adhesion Molecule 1 (ICAM1), ICAM1 (gene 3383)
The experiment in a line: BSK_3C_ICAM1: BioMAP Diversity Plus: 3C Assay for Intercellular Adhesion Molecule 1 (ICAM1) Biomarker Activity (AID 2283003). To be noted: primary human endothelial cells (HUVEC); actives raise or lower the signal. In a few lines: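 Primary human umbilical vein endothelial cells in the BioMAP 3C system were exposed to chemicals for 24 h, then ICAM-1 was quantified by ELISA. Activity was fitted bidirectionally against the DMSO negative control baseline.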

The nature of test [2]: BSK_3C_Proliferation: Cell Proliferation Assessment in the BioMAP Diversity Plus: 3C Assay (AID 2283006).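 On AC50: potency may reflect either rise or fall in cell number versus DMSO.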 To be noted: primary human endothelial cells (HUVEC). In a few lines:
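Human umbilical vein endothelial cells were grown sub-confluent and exposed to chemical for 48 h, then fixed with 10% TCA and stained with 0.1% sulforhodamine B; absorbance at 560 nm gave relative cell number, fitted bidirectionally against DMSO baseline.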

Test [3] concerns the target Peroxisome proliferator-activated receptor gamma (Homo sapiens) (UniProt P37231). In words: ATG_PPARg_TRANS: Attagene TRANS-FACTORIAL HepG2 Assay for human Peroxisome Proliferator-activated Receptor-gamma (PPARg) (AID 2283007; active means hit-call score of the fitted dose curve at least 0.9, where 1 is the maximum). The essentials:
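HepG2 cells transiently transfected with multiplexed GAL4-UAS reporter units and exogenous chimeric NR-Gal4 proteins; reporter mRNA quantified after 24 h compound exposure by RT-PCR, fluorescent labelling, HpaI digestion and capillary electrophoresis; gain-of-signal fitted versus DMSO baseline.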

The target in test [4] is Nuclear receptor subfamily 1 group I member 2 (Homo sapiens) (UniProt O75469). The experiment in a line: ATG_PXR_TRANS: Attagene TRANS-FACTORIAL HepG2 Assay for human Pregnane X Receptor (PXR) (AID 2283008; active means hit-call score of the fitted dose curve at least 0.9, where 1 is the maximum). In a few lines:
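Read-out is fluorescence of labelled reporter cDNA fragments separated by capillary electrophoresis after RT-PCR and HpaI digestion. Source: HepG2 cells carrying PXR-GAL4/UAS reporter constructs, treated 24 h; activity fitted upward relative to DMSO.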

For test [5], the target named is human RAR-related Orphan Receptor beta (RORb), RORB (gene 6096) (UniProt Q92753). In words: ATG_RORb_TRANS: Attagene TRANS-FACTORIAL HepG2 Assay for human RAR-related Orphan Receptor beta (RORb) (AID 2283010; active means hit-call score of the fitted dose curve at least 0.9, where 1 is the maximum). In a few lines:
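HepG2 cells were transiently transfected with multiplexed GAL4-UAS reporter units expressing chimeric nuclear receptor–GAL4 proteins, then dosed for 24 h. Reporter mRNA was quantified by RT-PCR with fluorescent labelling and capillary electrophoresis; gain of signal was fitted relative to DMSO.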

Test [6] concerns the target human RAR-related Orphan Receptor gamma (RORg), RORC (gene 6097) (UniProt P51449). The experiment in a line: ATG_RORg_TRANS: Attagene TRANS-FACTORIAL HepG2 Assay for human RAR-related Orphan Receptor gamma (RORg) (AID 2283011; active means hit-call score of the fitted dose curve at least 0.9, where 1 is the maximum). In a few lines: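 Reporter transcripts from a transfected RORg-GAL4 chimera in HepG2 cells were quantified 24 h after dosing by RT-PCR, 6-FAM labelling, HpaI digestion and capillary electrophoresis; increases over DMSO baseline were fitted.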

Test [7] concerns the target Retinoic acid receptor RXR-alpha (Homo sapiens) (UniProt P19793). The experiment in a line: ATG_RXRa_TRANS: Attagene TRANS-FACTORIAL HepG2 Assay for human Retinoid X Receptor alpha (RXRa) (AID 2283012; active means hit-call score of the fitted dose curve at least 0.9, where 1 is the maximum). In a few lines:
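HepG2 cells transiently transfected with multiplexed GAL4-UAS reporter units and chimeric NR-GAL4 fusions, dosed 24 h. Reporter mRNA measured by RT-PCR, FAM labelling, HpaI digestion and capillary electrophoresis; gain-of-signal fitted relative to DMSO baseline.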

The target in test [8] is human Retinoid X Receptor beta (RXRb), RXRB (gene 6257) (UniProt P28702). The experiment in a line: ATG_RXRb_TRANS: Attagene TRANS-FACTORIAL HepG2 Assay for human Retinoid X Receptor beta (RXRb) (AID 2283013; active means hit-call score of the fitted dose curve at least 0.9, where 1 is the maximum). The essentials: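 HepG2 cells transiently transfected with multiplexed reporter units driven by GAL4-UAS and exogenous chimeric NR-Gal4 proteins; treated 24 h. Reporter mRNA measured by RT-PCR, 6-FAM labelling and capillary electrophoresis; gain-of-signal fitted versus DMSO baseline.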
Chain of human Retinoid X Receptor beta (RXRb), RXRB (gene 6257) (P28702 whole entry, looked up, the tested form may be a part): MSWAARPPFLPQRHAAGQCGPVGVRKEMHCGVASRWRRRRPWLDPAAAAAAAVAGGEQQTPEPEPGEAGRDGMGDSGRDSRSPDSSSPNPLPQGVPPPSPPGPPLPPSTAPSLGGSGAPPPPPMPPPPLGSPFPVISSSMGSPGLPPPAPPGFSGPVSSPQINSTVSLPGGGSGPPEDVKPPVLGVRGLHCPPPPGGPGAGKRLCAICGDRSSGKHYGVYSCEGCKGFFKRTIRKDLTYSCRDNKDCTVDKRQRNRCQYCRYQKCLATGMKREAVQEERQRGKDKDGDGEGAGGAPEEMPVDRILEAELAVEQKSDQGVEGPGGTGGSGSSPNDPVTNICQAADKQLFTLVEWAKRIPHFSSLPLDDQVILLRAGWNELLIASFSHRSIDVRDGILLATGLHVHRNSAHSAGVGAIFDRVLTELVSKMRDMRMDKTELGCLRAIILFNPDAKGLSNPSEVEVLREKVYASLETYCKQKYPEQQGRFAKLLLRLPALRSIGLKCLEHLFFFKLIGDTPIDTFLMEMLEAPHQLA

Test [9] addresses human Thyroid Receptor alpha (THRa1), THRA (gene 7067) (UniProt P10827). In words: ATG_THRa1_TRANS: Attagene TRANS-FACTORIAL HepG2 Assay for human Thyroid Receptor alpha (THRa1) (AID 2283014; active means hit-call score of the fitted dose curve at least 0.9, where 1 is the maximum). In a few lines: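 Transcripts from GAL4-UAS-driven reporters, measured after 24 h compound exposure by RT-PCR plus capillary electrophoresis of 6-FAM-labeled fragments, were fitted for gain of signal relative to DMSO. Cells: transiently transfected HepG2 expressing NR-Gal4 chimeras.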

Read-out in test [10]: E-selectin (Homo sapiens) (UniProt P16581)
The experiment in a line: BSK_3C_Eselectin: BioMAP Diversity Plus: 3C Assay for Eselectin Biomarker Activity (AID 2283015).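 On outcome: cell surface E-selectin protein quantified by ELISA 24 h after dosing.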 The note with it: primary human endothelial cells (HUVEC); actives raise or lower the signal. The essentials: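 E-selectin ELISA readout, fitted bidirectionally relative to DMSO, taken 24 h post-dosing in HUVEC cultures of the 3C system. Overt cytotoxicity tracked with sulforhodamine B staining of parallel wells.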

Read-out in test [11]: Interleukin-1 alpha (IL1a), IL1A (gene 3552)
The experiment in a line: BSK_BE3C_IL1a: BioMAP Diversity Plus: BE3C Assay for Interleukin-1 alpha (IL1a) Biomarker Activity (AID 2283016). The note with it: primary human bronchial epithelial cells; actives raise or lower the signal. The essentials:
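Human primary bronchial epithelial cells (BE3C system) were dosed with compound and IL-1a measured by ELISA 24 h later. Activity was fitted bidirectionally against DMSO baseline; cytotoxicity was tracked in parallel cultures by SRB total-protein staining.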

Read-out in test [12]: Monocyte Chemoattractant Protein-1 (MCP1), CCL2 (gene 6347)
In words: BSK_3C_MCP1: BioMAP Diversity Plus: 3C Assay for Monocyte Chemoattractant Protein-1 (MCP1) Biomarker Activity (AID 2283017). The note with it: primary human endothelial cells (HUVEC); actives raise or lower the signal. The essentials:
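MCP-1 was measured by ELISA 24 h after dosing in primary HUVEC 3C cultures and fitted in both directions relative to DMSO; cytotoxicity was checked by SRB total-protein staining in parallel wells.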

Read-out in test [13]: Monocyte Chemoattractant Protein-1 (MCP1), CCL2 (gene 6347)
In words: BSK_4H_MCP1: BioMAP Diversity Plus: 4H Assay for Monocyte Chemoattractant Protein-1 (MCP1) Biomarker Activity (AID 2283018). The note with it: primary human endothelial cells (HUVEC); actives raise or lower the signal. The essentials: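 Human umbilical vein endothelial cells (4H system) dosed with chemical; MCP-1 measured by ELISA 24 h after dosing. Bidirectional curve fitting against DMSO negative control as baseline; parallel SRB total-protein staining tracks overt cytotoxicity.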

Read-out in test [14]: Human Leukocyte Antigen - DR isotype (HLADR), HLA-DRA (gene 3122)
In words: BSK_3C_HLADR: BioMAP Diversity Plus: 3C Assay for Human Leukocyte Antigen - DR isotype (HLADR) Biomarker Activity (AID 2283019).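 On outcome: ELISA of cell-surface HLA-DR on HUVEC 24 h after dosing.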 To be noted: primary human endothelial cells (HUVEC); actives raise or lower the signal. In a few lines: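 Bidirectional fitting against DMSO was applied to the HLA-DR ELISA signal from human umbilical vein endothelial cells, 24 h post-dose. Cytotoxicity came from parallel SRB total-protein staining; 3C proliferation was counted by SRB at 48 h.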

Read-out in test [15]: Monokine induced gamma interferon (MIG), CXCL9 (gene 4283)
The experiment in a line: BSK_3C_MIG: BioMAP Diversity Plus: 3C Assay for Monokine induced gamma interferon (MIG) Biomarker Activity (AID 2283021). The note with it: primary human endothelial cells (HUVEC); actives raise or lower the signal. In a few lines:
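Primary human umbilical vein endothelial cells in the 3C system were exposed to chemical for 24 h, after which MIG was quantified by ELISA. Activity was fitted bidirectionally against DMSO as negative control and baseline.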

Test [16] has as its target Retinoic acid receptor alpha (Homo sapiens) (UniProt P10276). The experiment in a line: ATG_RARa_TRANS: Attagene TRANS-FACTORIAL HepG2 Assay for human Retinoic Acid Receptor alpha (RARa) (AID 2283005; active means hit-call score of the fitted dose curve at least 0.9, where 1 is the maximum). In a few lines:
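Reporter transcripts, measured by RT-PCR with fluorescent labeling and capillary electrophoresis after 24 h dosing, reflect activity of an exogenous human RARa–GAL4 fusion in transiently transfected HepG2. Fitted for increase relative to DMSO.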

Test [17] concerns the target human Retinoic Acid Receptor gamma (RARg), RARG (gene 5916) (UniProt P13631). The experiment in a line: ATG_RARg_TRANS: Attagene TRANS-FACTORIAL HepG2 Assay for human Retinoic Acid Receptor gamma (RARg) (AID 2283009; active means hit-call score of the fitted dose curve at least 0.9, where 1 is the maximum). The essentials:
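HepG2 cells transiently transfected with multiplexed reporter units expressing chimeric RARg-GAL4 and GAL4-UAS-driven reporters; 24 h compound exposure. Reporter mRNA quantified by RT-PCR with fluorescent labelling and capillary electrophoresis; gain-of-signal fitted relative to DMSO baseline.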

Read-out in test [18]: Interleukin-8 (IL8), CXCL8 (gene 3576)
In words: BSK_3C_IL8: BioMAP Diversity Plus: 3C Assay for Interleukin-8 (IL8) Biomarker Activity (AID 2283020). To be noted: primary human endothelial cells (HUVEC); actives raise or lower the signal. The essentials:
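Primary human umbilical vein endothelial cells (3C system) were exposed to test chemical for 24 h, then IL-8 was quantified by ELISA. Responses were fitted bidirectionally against DMSO vehicle as baseline.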

The target of test [19] is human Retinoic Acid Receptor beta (RARb), RARB (gene 5915) (UniProt P10826). The experiment in a line: ATG_RARb_TRANS: Attagene TRANS-FACTORIAL HepG2 Assay for human Retinoic Acid Receptor beta (AID 2283004; active means hit-call score of the fitted dose curve at least 0.9, where 1 is the maximum). The essentials:
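Induction of reporter mRNA from a chimeric RARb-Gal4 construct was measured by RT-PCR, FAM labelling, HpaI digestion and capillary electrophoresis. Measurements followed 24 h compound treatment of transiently transfected human HepG2 liver cells, with DMSO as baseline.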

Test [20] concerns the target human Vitamin D Receptor (VDR), VDR (gene 7421) (UniProt P11473). In words: ATG_VDR_TRANS: Attagene TRANS-FACTORIAL HepG2 Assay for human Vitamin D Receptor (VDR) (AID 2283022; active means hit-call score of the fitted dose curve at least 0.9, where 1 is the maximum). In a few lines:
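Transactivation by an exogenous VDR-Gal4 chimera in transiently transfected HepG2 cells was measured as reporter transcript level 24 hours after chemical treatment. RT-PCR products were analysed by capillary electrophoresis and fitted in the positive direction relative to DMSO.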

In general, AC50 refers to the concentration at which the activity in the assay is half-maximal.

Molecules are shown by their SMILES. Results filed as inconclusive are left out. Activity calls are given as the source filed them. How the source made its calls, unless noted: active means hit-call score of the fitted dose curve at least 0.9, where 1 is the maximum; inactive means score below 0.9.

Chain of E-selectin (Homo sapiens) (P16581 whole entry, looked up): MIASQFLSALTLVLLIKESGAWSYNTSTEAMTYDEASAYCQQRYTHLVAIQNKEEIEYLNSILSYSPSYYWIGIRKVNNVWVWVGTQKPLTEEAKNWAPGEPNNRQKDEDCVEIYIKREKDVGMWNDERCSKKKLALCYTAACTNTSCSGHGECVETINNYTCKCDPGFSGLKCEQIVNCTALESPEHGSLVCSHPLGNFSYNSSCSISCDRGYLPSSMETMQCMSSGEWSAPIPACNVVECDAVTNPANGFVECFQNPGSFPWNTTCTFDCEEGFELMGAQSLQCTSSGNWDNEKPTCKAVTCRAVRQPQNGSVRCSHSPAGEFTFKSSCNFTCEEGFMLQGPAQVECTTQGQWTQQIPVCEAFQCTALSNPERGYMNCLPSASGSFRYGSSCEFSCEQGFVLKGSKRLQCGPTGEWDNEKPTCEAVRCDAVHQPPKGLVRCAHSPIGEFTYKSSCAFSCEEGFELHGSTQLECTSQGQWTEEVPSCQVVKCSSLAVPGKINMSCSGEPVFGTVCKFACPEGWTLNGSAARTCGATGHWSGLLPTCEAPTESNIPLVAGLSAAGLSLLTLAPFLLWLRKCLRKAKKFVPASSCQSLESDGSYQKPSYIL
Chain of Nuclear receptor subfamily 1 group I member 2 (Homo sapiens) (O75469 whole entry, looked up, the tested form may be a part): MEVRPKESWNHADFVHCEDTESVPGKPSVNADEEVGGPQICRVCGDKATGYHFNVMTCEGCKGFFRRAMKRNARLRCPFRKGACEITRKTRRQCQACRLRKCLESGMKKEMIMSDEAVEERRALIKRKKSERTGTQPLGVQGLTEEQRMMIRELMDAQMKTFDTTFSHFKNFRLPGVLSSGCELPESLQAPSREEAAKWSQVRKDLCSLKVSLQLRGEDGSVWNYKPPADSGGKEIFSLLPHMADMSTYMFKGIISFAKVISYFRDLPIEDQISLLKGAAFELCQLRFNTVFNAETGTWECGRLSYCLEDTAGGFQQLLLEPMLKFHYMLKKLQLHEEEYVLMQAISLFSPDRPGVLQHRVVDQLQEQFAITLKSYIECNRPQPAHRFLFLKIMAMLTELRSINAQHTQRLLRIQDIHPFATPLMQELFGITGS
Chain of Retinoic acid receptor RXR-alpha (Homo sapiens) (P19793 whole entry, looked up, the tested form may be a part): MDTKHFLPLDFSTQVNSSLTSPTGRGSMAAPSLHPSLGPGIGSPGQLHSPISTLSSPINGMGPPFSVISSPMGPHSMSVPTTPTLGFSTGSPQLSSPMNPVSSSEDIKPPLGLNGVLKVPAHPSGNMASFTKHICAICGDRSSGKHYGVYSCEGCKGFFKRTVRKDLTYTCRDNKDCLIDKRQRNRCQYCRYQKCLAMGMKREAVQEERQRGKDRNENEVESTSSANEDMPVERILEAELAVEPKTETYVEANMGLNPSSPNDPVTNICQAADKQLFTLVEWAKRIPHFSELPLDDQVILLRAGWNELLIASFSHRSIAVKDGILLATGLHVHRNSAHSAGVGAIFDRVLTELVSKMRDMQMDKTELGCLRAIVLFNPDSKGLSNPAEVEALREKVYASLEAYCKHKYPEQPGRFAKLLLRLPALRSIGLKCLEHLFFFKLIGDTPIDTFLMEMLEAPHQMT
Chain of Peroxisome proliferator-activated receptor gamma (Homo sapiens) (P37231 whole entry, looked up, the tested form may be a part): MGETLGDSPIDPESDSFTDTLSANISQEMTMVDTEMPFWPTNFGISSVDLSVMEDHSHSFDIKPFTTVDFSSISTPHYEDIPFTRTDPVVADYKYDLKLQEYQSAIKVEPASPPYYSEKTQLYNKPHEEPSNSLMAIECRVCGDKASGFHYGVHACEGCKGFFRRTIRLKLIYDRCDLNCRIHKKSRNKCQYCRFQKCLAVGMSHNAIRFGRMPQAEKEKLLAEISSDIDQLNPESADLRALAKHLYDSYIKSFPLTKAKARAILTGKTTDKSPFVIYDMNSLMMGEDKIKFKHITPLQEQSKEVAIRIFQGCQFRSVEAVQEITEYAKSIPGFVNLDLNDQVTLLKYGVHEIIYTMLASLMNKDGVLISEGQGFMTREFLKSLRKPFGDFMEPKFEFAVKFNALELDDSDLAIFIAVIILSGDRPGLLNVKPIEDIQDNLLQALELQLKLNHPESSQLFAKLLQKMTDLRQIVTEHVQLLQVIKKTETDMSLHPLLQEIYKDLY
Chain of human RAR-related Orphan Receptor gamma (RORg), RORC (gene 6097) (P51449 whole entry, looked up, the tested form may be a part): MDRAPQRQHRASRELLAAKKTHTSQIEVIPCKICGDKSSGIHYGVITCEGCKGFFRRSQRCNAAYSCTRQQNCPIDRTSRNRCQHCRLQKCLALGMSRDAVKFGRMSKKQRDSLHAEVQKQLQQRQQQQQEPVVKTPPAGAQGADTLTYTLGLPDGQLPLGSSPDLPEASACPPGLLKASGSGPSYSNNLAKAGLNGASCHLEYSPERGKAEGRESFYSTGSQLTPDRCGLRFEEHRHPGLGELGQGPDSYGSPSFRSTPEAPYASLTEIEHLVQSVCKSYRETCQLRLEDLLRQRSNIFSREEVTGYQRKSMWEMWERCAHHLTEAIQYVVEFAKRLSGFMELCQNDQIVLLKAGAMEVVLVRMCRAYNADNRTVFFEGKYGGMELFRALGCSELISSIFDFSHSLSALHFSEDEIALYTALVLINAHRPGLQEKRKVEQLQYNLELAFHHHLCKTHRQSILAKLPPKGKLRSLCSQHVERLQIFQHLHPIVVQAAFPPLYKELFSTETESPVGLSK
Chain of Retinoic acid receptor alpha (Homo sapiens) (P10276 whole entry, looked up, the tested form may be a part): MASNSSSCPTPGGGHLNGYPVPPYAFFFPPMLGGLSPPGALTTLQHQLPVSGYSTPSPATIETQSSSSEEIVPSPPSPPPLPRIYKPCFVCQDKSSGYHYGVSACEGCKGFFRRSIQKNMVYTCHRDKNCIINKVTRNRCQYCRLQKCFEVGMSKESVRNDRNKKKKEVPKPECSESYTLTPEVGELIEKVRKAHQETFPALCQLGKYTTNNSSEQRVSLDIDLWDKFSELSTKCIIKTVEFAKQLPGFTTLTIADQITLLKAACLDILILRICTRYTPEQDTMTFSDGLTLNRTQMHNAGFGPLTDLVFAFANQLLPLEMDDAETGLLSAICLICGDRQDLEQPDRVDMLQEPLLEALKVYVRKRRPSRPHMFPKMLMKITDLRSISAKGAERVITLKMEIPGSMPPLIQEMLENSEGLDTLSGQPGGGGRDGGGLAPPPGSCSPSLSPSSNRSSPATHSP
Chain of human Retinoic Acid Receptor gamma (RARg), RARG (gene 5916) (P13631 whole entry, looked up, the tested form may be a part): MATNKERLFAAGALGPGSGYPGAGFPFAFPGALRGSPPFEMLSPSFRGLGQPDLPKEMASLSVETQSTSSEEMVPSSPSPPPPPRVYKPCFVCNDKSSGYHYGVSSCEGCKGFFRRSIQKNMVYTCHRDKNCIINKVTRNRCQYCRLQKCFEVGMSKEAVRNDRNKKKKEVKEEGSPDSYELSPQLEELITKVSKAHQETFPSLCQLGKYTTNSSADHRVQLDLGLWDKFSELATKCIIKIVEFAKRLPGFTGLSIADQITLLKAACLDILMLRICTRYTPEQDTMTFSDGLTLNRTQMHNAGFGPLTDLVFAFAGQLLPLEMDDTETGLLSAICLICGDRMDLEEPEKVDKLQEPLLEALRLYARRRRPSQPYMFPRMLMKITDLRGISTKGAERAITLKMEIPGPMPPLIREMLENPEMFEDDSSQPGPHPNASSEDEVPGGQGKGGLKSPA
Chain of human RAR-related Orphan Receptor beta (RORb), RORB (gene 6096) (Q92753 whole entry, looked up, the tested form may be a part): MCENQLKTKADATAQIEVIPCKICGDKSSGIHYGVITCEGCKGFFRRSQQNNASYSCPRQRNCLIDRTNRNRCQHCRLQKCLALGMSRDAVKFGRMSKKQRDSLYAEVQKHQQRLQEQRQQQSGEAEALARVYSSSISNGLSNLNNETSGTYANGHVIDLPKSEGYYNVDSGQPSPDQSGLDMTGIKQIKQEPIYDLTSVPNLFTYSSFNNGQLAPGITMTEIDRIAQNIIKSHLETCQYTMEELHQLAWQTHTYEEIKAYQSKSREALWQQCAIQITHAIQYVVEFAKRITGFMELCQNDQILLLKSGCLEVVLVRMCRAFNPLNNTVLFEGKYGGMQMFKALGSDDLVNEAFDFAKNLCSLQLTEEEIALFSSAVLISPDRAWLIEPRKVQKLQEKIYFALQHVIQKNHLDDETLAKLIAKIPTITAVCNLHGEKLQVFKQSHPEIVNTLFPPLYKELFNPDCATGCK
Chain of human Retinoic Acid Receptor beta (RARb), RARB (gene 5915) (P10826 whole entry, looked up, the tested form may be a part): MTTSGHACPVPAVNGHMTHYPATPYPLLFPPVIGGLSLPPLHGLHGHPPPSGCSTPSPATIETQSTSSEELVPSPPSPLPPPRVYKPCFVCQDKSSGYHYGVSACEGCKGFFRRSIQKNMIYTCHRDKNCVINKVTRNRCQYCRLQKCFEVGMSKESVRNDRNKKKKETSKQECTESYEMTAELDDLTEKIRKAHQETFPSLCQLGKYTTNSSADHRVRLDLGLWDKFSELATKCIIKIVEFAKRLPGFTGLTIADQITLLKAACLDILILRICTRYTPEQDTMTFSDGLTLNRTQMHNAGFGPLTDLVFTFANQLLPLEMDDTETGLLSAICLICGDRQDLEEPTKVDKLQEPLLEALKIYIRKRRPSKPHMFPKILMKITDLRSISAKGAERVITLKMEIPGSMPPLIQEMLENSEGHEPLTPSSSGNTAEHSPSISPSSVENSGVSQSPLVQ

As for `CCC(C)(C#N)N=NC(C)(C#N)CC` (configuration not stated), the outcome in test [1], in test [2], in [3], in test [4], in test [5] and in [6] was inactive. Moreover, the compound was classed as inactive in [7], in test [8], in test [9], in [10], in test [11] and in test [12]. Further, the outcome in [13], in test [14] and in test [15] was inactive.

On to `Cc1c([N+](=O)[O-])c(C)c([N+](=O)[O-])c(C(C)(C)C)c1[N+](=O)[O-]`, for which the concentration at half-maximal activity (AC50) in [1] was 20 µM (active); in [2] it was 26.8 µM (active); in [4] it was 2.05 µM (active); in [7], 9.15 µM (active); in test [8] it was 1.12 µM (active); in [10], 20 µM (active). Further, the concentration at half-maximal activity (AC50) in [13] is 20 µM (active); in test [14] it was 26.9 µM (active). The outcome in test [16], in test [3], in test [17], in test [11], in test [18] and in [15] was inactive.

For the compound `C#CCOC(=O)/C=C(C)/C=C/CC(C)CCCC(C)C` (configuration not stated), the outcome in test [1], in test [19], in [16], in [17], in [5] and in [6] was inactive. In addition, the result in test [11], in test [15] and in [20] was inactive. The AC50 in test [2] is 23.6 µM (active); in test [3] it was 27.8 µM (active); in test [4], 27.4 µM (active); in test [7], 14.1 µM (active); in test [8], 3.9 µM (active); in test [10], 6.38 µM (active). In addition, the AC50 in test [12] was 36.8 µM (active); in [13], 13.4 µM (active); in test [14], 28.1 µM (active).

These data come from PubChem BioAssay (EPA / NIEHS).
